Measured values taken from the supplement of paper PMC12067093, “Discovery and optimisation of a covalent ligand for TRIM25 and its application to targeted protein ubiquitination” (Chemical Science, 2025).
Of roughly 21,000 targets only a part is listed; those with the largest changes were picked by preference.

Compound: Cc1cc(ccc1-c1ccccc1)C(=O)N1CCCN(CC1)C(=O)CCl [compound 10]
Test: probe-labelled cysteine peptide fold change vs DMSO (competition) (log2 fold change); higher = less target engagement (more negative = stronger competition)
Conditions: THP-1, incubation time: 4 h
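Also: competitive profiling in live THP-1 cells: cysteine peptides tagged with an iodoacetamide desthiobiotin (IA-DTB) probe, intensity after compound treatment relative to DMSO-treated cells.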

Chain of UniProt Q14232 (Q14232 whole entry, looked up): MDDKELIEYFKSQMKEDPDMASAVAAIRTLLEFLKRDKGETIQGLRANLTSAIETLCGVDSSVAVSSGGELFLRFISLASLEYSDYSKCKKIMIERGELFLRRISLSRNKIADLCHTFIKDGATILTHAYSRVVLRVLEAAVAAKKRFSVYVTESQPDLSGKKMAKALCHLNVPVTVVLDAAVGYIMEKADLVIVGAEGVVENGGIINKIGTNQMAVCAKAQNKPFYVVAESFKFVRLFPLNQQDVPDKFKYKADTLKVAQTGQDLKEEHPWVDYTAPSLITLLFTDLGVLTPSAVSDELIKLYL
Chain of UniProt P10109 (P10109 whole entry, looked up): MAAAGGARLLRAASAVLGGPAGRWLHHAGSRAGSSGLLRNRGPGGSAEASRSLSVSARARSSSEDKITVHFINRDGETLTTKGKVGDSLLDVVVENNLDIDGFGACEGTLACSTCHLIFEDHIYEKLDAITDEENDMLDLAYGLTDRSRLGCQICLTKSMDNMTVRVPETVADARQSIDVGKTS
Chain of UniProt Q17RN3 (Q17RN3 whole entry, looked up): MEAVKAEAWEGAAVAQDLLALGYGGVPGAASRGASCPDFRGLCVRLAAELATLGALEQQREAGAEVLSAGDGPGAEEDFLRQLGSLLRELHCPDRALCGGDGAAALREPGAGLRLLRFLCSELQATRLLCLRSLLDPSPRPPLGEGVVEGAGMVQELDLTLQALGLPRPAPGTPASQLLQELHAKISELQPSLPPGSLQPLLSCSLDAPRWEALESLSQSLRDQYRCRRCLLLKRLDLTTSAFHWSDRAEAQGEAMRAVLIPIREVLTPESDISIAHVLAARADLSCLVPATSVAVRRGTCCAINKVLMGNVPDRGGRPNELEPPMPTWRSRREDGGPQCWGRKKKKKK
Chain of UniProt Q96E09 (Q96E09 whole entry): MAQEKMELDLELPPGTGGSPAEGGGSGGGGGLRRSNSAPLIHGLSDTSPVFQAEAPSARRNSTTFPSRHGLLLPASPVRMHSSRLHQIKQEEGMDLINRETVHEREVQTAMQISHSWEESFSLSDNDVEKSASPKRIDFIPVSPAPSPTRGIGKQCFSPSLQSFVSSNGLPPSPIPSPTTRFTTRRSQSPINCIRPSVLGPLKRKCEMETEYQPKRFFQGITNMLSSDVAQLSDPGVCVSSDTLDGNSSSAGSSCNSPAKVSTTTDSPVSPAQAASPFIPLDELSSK
Chain of UniProt Q9BTV6 (Q9BTV6 whole entry, looked up): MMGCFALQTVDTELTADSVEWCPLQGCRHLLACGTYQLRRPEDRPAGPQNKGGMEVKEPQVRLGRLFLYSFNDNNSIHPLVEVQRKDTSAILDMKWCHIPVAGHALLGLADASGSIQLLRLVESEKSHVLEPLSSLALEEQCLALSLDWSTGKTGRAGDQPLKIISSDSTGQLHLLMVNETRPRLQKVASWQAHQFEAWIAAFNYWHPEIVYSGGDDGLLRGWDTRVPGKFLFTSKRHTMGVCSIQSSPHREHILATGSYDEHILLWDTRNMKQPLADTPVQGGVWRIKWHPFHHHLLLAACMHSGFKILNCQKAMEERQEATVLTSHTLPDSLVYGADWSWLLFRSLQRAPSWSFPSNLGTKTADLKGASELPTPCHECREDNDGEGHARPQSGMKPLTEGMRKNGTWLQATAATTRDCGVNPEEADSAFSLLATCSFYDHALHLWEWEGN
Chain of UniProt Q8TB52 (Q8TB52 whole entry, looked up): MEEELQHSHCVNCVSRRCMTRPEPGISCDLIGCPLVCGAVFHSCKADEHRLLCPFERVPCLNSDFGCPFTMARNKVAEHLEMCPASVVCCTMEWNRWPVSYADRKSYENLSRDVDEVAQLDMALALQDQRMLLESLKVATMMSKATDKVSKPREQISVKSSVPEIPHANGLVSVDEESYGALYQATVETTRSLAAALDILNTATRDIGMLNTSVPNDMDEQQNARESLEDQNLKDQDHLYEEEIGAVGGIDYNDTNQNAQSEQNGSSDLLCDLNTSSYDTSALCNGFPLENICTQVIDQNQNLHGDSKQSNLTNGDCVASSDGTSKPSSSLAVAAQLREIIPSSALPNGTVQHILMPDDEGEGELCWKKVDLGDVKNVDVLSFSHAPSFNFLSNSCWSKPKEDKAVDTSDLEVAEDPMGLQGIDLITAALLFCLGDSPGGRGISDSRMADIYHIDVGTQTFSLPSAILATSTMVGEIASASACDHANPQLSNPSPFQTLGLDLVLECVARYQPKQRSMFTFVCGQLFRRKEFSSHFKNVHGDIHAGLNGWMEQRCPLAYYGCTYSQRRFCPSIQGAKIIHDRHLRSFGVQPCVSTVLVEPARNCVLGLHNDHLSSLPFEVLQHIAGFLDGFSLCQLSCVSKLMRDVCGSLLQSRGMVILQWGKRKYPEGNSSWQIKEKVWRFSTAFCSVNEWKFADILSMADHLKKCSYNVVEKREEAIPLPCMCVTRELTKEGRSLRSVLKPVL
Chain of UniProt Q6P2E9 (Q6P2E9 whole entry, looked up): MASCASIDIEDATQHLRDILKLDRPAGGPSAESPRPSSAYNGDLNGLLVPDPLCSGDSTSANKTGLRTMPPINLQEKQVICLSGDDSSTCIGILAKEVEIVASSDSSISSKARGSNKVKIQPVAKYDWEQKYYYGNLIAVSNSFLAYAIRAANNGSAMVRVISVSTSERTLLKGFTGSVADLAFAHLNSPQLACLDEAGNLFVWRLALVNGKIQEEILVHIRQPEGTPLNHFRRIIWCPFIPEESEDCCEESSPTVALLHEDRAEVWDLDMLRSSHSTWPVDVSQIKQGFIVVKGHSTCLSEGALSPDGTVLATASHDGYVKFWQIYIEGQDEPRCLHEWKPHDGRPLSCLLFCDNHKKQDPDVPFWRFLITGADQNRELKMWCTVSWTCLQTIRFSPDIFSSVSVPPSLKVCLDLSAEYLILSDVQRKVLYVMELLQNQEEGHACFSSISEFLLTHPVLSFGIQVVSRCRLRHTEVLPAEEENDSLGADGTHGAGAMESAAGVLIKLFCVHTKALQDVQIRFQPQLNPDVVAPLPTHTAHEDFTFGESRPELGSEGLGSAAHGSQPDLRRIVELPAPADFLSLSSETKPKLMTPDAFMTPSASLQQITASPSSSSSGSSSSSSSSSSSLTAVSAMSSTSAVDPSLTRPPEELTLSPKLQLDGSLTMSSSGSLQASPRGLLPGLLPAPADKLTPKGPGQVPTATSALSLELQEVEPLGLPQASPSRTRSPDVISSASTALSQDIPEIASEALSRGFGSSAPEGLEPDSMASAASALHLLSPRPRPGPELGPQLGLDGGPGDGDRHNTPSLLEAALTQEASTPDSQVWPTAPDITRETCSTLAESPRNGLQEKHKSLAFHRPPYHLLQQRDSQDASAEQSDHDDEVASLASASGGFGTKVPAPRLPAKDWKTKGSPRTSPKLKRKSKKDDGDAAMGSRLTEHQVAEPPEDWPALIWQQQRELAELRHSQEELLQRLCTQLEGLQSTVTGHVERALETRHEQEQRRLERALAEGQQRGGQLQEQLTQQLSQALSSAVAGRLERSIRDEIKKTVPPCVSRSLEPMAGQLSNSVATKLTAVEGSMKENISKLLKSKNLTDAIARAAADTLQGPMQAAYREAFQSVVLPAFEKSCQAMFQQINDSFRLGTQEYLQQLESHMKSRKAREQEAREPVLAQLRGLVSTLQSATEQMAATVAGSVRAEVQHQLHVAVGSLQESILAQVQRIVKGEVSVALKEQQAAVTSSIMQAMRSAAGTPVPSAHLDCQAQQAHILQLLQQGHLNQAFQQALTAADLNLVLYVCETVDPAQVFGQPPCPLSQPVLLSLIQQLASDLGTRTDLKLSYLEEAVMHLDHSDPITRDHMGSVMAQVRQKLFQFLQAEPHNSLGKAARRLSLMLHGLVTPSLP
Chain of UniProt P42566 (P42566 whole entry, looked up): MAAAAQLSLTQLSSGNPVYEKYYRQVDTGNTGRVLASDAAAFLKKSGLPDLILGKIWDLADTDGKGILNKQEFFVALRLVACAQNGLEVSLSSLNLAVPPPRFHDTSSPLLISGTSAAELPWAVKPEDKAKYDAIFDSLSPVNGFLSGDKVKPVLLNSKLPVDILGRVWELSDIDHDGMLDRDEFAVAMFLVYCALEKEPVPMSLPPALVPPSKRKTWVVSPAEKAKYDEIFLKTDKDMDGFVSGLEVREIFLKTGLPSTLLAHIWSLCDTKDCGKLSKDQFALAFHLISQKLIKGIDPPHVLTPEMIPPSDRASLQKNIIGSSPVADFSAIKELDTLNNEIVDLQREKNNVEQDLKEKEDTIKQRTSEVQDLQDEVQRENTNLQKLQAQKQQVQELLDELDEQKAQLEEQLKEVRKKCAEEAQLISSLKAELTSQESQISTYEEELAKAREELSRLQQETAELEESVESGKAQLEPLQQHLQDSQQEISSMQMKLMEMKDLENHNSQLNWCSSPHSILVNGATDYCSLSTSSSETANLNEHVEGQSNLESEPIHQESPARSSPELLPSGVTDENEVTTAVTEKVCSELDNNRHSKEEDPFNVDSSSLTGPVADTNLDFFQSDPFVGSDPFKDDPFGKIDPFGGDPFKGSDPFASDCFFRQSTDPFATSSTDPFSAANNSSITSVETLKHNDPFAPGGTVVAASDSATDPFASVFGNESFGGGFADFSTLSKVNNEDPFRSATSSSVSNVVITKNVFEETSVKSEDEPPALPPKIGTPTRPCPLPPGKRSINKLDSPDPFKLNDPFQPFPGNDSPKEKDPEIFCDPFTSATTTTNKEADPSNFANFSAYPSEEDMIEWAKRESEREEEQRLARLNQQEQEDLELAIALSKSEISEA
Chain of UniProt Q5T8I3 (Q5T8I3 whole entry, looked up): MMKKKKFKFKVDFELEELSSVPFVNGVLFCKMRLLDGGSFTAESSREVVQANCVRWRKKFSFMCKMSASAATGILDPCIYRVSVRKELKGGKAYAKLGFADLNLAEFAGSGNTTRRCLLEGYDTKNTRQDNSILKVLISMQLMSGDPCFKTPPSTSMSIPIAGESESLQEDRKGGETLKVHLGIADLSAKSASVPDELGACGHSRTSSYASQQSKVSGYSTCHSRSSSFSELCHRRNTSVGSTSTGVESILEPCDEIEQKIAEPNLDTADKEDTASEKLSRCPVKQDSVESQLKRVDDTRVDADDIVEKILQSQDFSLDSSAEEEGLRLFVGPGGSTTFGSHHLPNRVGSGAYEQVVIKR

Target	probe-labelled cysteine peptide fold change (10 µM)	probe-labelled cysteine peptide fold change (50 µM)
DPH5_Q9H2P9_120_VIHNASIMNAVGCCGLQLYK (UniProt Q9H2P9)	0.0911	0.264
DYNC1H1_Q14204_1888_CYLTMTQALEAR (UniProt Q14204)	-0.0386	-0.161
EIF3CL_B5ME19_572_TCAILCHIYHHALHSR<|>EIF3C_Q99613_571_TCAILCHIYHHALHSR (UniProt Q99613+B5ME19)	0.0697	-0.279
FDX1_P10109_152+155_LGCQICLTK (UniProt P10109)	-0.319	-0.896
EPRS_P07814_660_NSKHEELMLGDPCLK (UniProt P07814)	-0.334	-1.37
ETHE1_O95571_170_TDFQQGCAK (UniProt O95571)	-0.118	-1.3
FBXO30_Q8TB52_90_VAEHLEMCPASVVCCTMEWNR (UniProt Q8TB52)	-0.103	-0.0583
EEF1A1_P68104_234_DGNASGTTLLEALDCILPPTRPTDKPLRLPLQDVYK (UniProt P68104)	-0.124	-0.435
EEF1A1_P68104_31_CGGIDKR<|>EEF1A2_Q5VTE0_31_CGGIDKR (UniProt Q5VTE0+P68104)	-1.04	-1.79
EPRS_P07814_1076_KLGVENCYFPMFVSQSALEK (UniProt P07814)	0.288	0.373
EXOSC10_Q01780_555_IAEELPKEPQGIIACCNPVPPLVR (UniProt Q01780)	-0.144	-1.17
ERMP1_Q7Z2K6_737_AHCEENAPLCGFPWYLPVHFLIR (UniProt Q7Z2K6)	-0.0124	0.222
FDFT1_P37268_6_CLGHPEEFYNLVR (UniProt P37268)	-0.238	-0.749
EPRS_P07814_92+105_LSSCDSFTSTINELNHCLSLR (UniProt P07814)	0.0532	-0.00186
FAM102B_Q5T8I3_254_RNTSVGSTSTGVESILEPCDEIEQK (UniProt Q5T8I3)	-0.237	0.149
DOCK10_Q96BY6_1310_TDNCEK (UniProt Q96BY6)	-0.105	-0.108
EIF2B1_Q14232_218_IGTNQMAVCAK (UniProt Q14232)	-0.148	-0.133
EZH2_Q15910_260_ELTEQQLPGALPPECTPNIDGPNAK (UniProt Q15910)	-0.164	0.256

Target	probe-labelled cysteine peptide fold change (10 µM)	probe-labelled cysteine peptide fold change (50 µM)
EPS15_P42566_782_IGTPTRPCPLPPGKR (UniProt P42566)	-0.367	-1.1
DPH7_Q9BTV6_33_HLLACGTYQLR (UniProt Q9BTV6)	0.0319	0.078
FAM118A_Q9NWS6_113_TGDAKPSFFQDCLMEVFDDLEQHIR (UniProt Q9NWS6)	0.174	-0.519
EXOSC1_Q9Y3B2_73_ETESQLLPDVGAIVTCK (UniProt Q9Y3B2)	-0.0568	0.13
EZH2_Q15910_324_NTETALDNKPCGPQCYQHLEGAK (UniProt Q15910)	0.251	-0.196
FAM98C_Q17RN3_340_REDGGPQCWGR (UniProt Q17RN3)	-0.342	-1.05
DSTN_P60981_12_ASGVQVADEVCR (UniProt P60981)	0.0942	0.212
DYNC1H1_Q14204_2712_IQFVGACNPPTDPGRKPLSHR (UniProt Q14204)	-0.0552	0.27
FAM120B_Q96EK7_547_LEALMCTNPEIK (UniProt Q96EK7)	-0.253	0.187
FANCG_O15287_417_AQDALTLCEELLSR (UniProt O15287)	0.0123	0.0425
FAM126A_Q9BYI3_401_ETTGESCK (UniProt Q9BYI3)	-0.493	-1.16
FAM120A_Q9NZB2_919_VAAASGHCGAFSGSDSSR (UniProt Q9NZB2)	-0.383	-0.344
ELAVL1_Q15717_13_SNGYEDHMAEDCR (UniProt Q15717)	0.863	1.62
EXOSC2_Q13868_259_MMLYDTSILYCYEASLPHQIK (UniProt Q13868)	0.341	0.254
EEF1A2_Q05639_411_SGDAAIVEMVPGKPMCVESFSQYPPLGR (UniProt Q05639)	-0.261	-0.239
EDC4_Q6P2E9_976_LCTQLEGLQSTVTGHVER (UniProt Q6P2E9)	-0.0211	0.299
EEFSEC_P57772_442_LDADIHTNTCR (UniProt P57772)	-0.204	-1.14
FAM122A_Q96E09_193_SQSPINCIRPSVLGPLK (UniProt Q96E09)	-0.132	-0.161
